Source: PubChem
Sampled rows, rich in hits. Any-hit rate of the full collection: about 3.6%.
TSHR ag: TSH receptor (human) agonism; P16473; 0.48% of 73,000 active; HEK293-CNG-TSHR cells (CNG channel as cAMP sensor), membrane potential dye, cAMP; Potency, µM (series often up to 57.1 µM), for the others: at the highest dose activation, most hits filed as activators; active means well fitted activation curve with a large enough effect in the main read-out, with a control signal flat, not every such curve was filed as active; inconclusive means small, poorly fitted or top-dose-only effect, or a change in a side signal; inactive means no such curve, though single readings can be large or run the other way; % of control where 0% means no effect;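 further: the control signal comes from parental cells without the receptor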
Target sequence (P16473 whole entry, looked up): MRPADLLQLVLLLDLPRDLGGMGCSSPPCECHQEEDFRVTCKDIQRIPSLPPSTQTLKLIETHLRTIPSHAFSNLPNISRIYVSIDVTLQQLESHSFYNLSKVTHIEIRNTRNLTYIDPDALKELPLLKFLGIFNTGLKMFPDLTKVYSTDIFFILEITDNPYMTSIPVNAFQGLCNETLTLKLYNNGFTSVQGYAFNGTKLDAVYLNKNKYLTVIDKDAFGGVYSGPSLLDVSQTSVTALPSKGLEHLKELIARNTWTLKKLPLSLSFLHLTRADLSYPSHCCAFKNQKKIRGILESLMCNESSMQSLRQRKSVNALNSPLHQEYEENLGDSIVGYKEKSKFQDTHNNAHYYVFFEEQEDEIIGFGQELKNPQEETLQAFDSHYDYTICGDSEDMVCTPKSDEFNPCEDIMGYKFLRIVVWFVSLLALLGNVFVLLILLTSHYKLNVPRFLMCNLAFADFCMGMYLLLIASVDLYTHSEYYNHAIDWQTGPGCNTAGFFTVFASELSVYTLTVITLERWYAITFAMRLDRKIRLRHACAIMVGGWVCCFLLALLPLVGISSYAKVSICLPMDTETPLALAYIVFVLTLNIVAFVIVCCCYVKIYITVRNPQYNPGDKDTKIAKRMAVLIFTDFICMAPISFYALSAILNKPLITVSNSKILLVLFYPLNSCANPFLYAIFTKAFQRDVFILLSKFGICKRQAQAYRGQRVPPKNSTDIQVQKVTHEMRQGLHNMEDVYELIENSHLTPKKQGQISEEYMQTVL
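cAMP rise detected as CNG-channel membrane depolarization by fluorescent dye (emission 590 nm), 30 min after compound, following 60 min dye loading containing 100 uM RO 20-1724 at room temperature. Cells: TSHR/CNG HEK 293, with parental CNG HEK 293 as control.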
CRE-bla Fsk: alters forskolin-stimulated CRE reporter signaling in CHO cells. CHO CRE-bla reporter (cAMP response element driving beta-lactamase), forskolin EC10, beta-lactamase ratio. Potency, µM (highest dose often 38.2 µM), for inactives: top-dose activity change, negative = inhibition, actives largely listed as activators. 2.5% of 71,000 active; active means well fitted activation curve with a large enough effect in the signal ratio, with a control signal flat, not every such curve was filed as active; inconclusive means small, poorly fitted or top-dose-only effect, or effect the other way, or a change in a side signal; the % refers to the signal ratio; further: % of control where 0% means no effect
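The 460nm/530nm emission ratio after CCF4 loading defined %Activity, from which AC50 values were obtained. CRE-bla CHO cells received compound dilution series together with an EC10 level of NKH 477 for 3 hours at 37 degrees Celsius.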
HEK293 cAMP ctrl: raises cAMP in parental HEK293 cells, TSHR agonist counter-screen; 2.5% of 73,000 active; Potency, µM (series often up to 57.1 µM), for inactives: at the top dose activation, usual class: activators; parental HEK293 CNG cAMP sensor, membrane potential fluorescence; AID 938; further: % of control where 0% means no effect; nearly all actives have a fitted effect of over 55% in size
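Parental HEK 293 cells stably expressing a modified CNG channel (no TSHR) report cAMP rise as membrane depolarization. Membrane potential dye with 100 uM RO 20-1724 was loaded for 60 min at room temperature, then compound added for 30 min; fluorescence read at 590 nm.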
ERK AVP block: blocks ERK signaling stimulated by vasopressin. HEK293-V1b, vasopressin-stimulated pERK AlphaScreen. Potency, µM (top dose mostly 57.5 µM), for the others: at the top dose activity, negative = inhibition, most hits filed as inhibitors. 0.99% of 72,000 active. AID 995; further: on the % scale 0 is the no-effect control and ±100 the full control effect; nearly all actives have a fitted effect of over 55% in size
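HEK293 cells stably expressing V1b receptor, preincubated 30 min at 37 °C with compound, then stimulated 5 min with 25 nM vasopressin. Phospho-ERK by AlphaScreen SureFire after 5 h RT; normalized to DMSO and vasopressin; AC50 by Hill fit.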
IkB sig inh: suppresses IkB signaling in ABC-DLBCL reporter cells. ABC-DLBCL IkBa-CBG/CBR dual luciferase ratio, 4 h; response scale: scaled: untreated 0%, proteasome inhibitor 100%. AID 445. Potency, µM (doses to about 57.1 µM), for inactives: at the top dose IkBa stabilization activation. 0.04% of 110,000 active; active means well fitted curve in the direction sought with a large enough effect in the signal ratio, not every such curve was filed as active; inconclusive means small, poorly fitted or top-dose-only effect, or a change in a side signal; the % refers to the signal ratio;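 further: the direction sought is a rising ratio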
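In this assay, an IκBα–CBG68 fusion accumulates when IKK-driven degradation is blocked; native CBR normalizes for cell number. OCI-Ly3 cells were treated 4 h with compound and doxycycline, then green and red light read after Chroma-Glo addition.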
The depositor's hits bear a star; u = inconclusive; x = no result shown; [ ] = dose if it differs, or a comment. Unless noted, the call rests on the fitted dose curve; in most records, active means well fitted curve in the direction sought with a large enough effect; inconclusive means small, poorly fitted or top-dose-only effect, or another doubt; inactive means no such curve, though single readings can be large; an effect the other way counts as inactive or inconclusive. Potency means the concentration at half of the fitted maximal effect.

SMILES	TSHR ag	CRE-bla Fsk	HEK293 cAMP ctrl	ERK AVP block	IkB sig inh
CCOC(=O)c1[nH]c(COC(=O)CCCOc2ccccc2)c(C(=O)OCC)c1C	u	12.6µM*	u	4.8%	0.7%
CCCn1c(NC(=O)c2cccc(S(=O)(=O)N3CCCC3)c2)nc2ccccc21	u	u	15.8µM*	u	u
COc1ccccc1C(=O)N1CCN(c2nc3cc(C)c(C)cc3cc2C#N)CC1	u	u	12.6µM*	14.4%	u
NC(=O)SCC(=O)Nc1ccc2ncccc2c1	u	u	-36.4%[11.4 µM]	14.0%[11.5 µM]	-1.4%[11.4 µM]
COCCN(CCOC)S(=O)(=O)c1ccc(C(=O)NCCCN2CCOCC2)cc1	-0.6%	-5.4%	3.3%	-1.9%	0.9%
Cc1ccc(CNC(=O)C2c3ccccc3C(=O)N(C)C2c2c[nH]c3ccccc23)o1 (stereo unspecified)	u	u	25.1µM*	-26.6%	u
COc1ccc(NC(=O)C2=C(C)Nc3nc(SCc4ccccc4C)nn3C2c2cc(OC)c(O)c(OC)c2)cc1 (stereo unspecified)	x	x	x	x	1.6%
CCN1C(=O)c2cccc3c(S(=O)(=O)Nc4ncccc4C)ccc1c23	9.9%	5.01µM*	9.8%	25.1µM*	2.2%
Cc1cccc(NC(=O)c2cc(-c3ccco3)nc3ccccc23)n1	u	u	25.1µM*	-11.6%	0.2%
O=c1ccnc(NCCc2ccccc2)[nH]1	11.2%	-6.1%	3.9%	-20.4%	3.6%
Cc1cc(C)cc(-n2ccnc2SCC(=O)Nc2ccccc2F)c1	x	x	x	x	1.9%
Cc1nc2cnc(N3CCN(C)CC3)nc2n(Cc2cccs2)c1=O	u	u	u	-16.5%	1.1%[11.4 µM]
CCc1nnc2n1N=C(c1ccc(-c3ccc(Cl)cc3Cl)o1)CS2	11.9%[11.4 µM]	4.6%	9.7%	-28.9%	3.8%
O=C(CSc1nnc(Cc2cccs2)n1C1CCCCC1)N1CCCc2ccccc21	u	-14.5%	12.6µM*	-25.0%	u
O=C(Nc1ccc(SC(F)F)cc1)c1ccc2nccnc2c1	0.3%	0.8%	6.0%	25.1µM*	u
COc1ccc(-n2ccnc2SCC(=O)Nc2ccc(F)cc2F)cc1	x	x	x	x	-0.5%
COc1ccc(N2CCN(c3cc(C)c4ccc(O)cc4n3)CC2)cc1	u	19.6%	-47.3%	x	u
O=C(Nc1cccc(S(=O)(=O)C(F)F)c1)c1ccc(Cl)c(S(=O)(=O)N2CCOCC2)c1	x	u	17.6%	12.6µM*	u
CCC(CC)C(=O)NCCNC(=O)C(CC)CC	u	2µM*	u	-21.7%	-3.0%
O=C(CN1C(=O)C2(OCCO2)c2ccccc21)c1ccc(F)cc1	4.3%	-18.8%	15.2%	-1.2%	-0.1%
CC1CCCC(NC(=O)COC(=O)Cc2cn3ccsc3n2)C1C (stereo unspecified)	u	-21.7%	31.6µM*	-2.5%	1.1%
Cc1cccc(Cc2c(C)nc3c(C(=O)NCc4ccco4)cnn3c2C)c1	u	10.8%	u	-6.3%	u
CCc1nc(SCC(=O)N2CCN(c3ccccc3)CC2)c2c(=O)n(C)c(=O)n(C)c2n1	-2.7%	24.8%	10.6%	x	3.1%
O=C(Oc1cccc(N2C(=O)CCC2=O)c1)C1CC(=O)N(c2ccc(Br)cc2)C1 (stereo unspecified)	-6.5%	-8.8%	-1.7%	29.7%	4.9%
COC(=O)C1=C(N)OC2=C(C(=O)CC(C)(C)C2)C1c1cccs1 (stereo unspecified)	u	4.8%[7.6 µM]	3.16µM*	-19.9%	5.6%
SMILES	TSHR ag	CRE-bla Fsk	HEK293 cAMP ctrl	ERK AVP block	IkB sig inh
CCCn1c(NC(=O)C2CCN(S(=O)(=O)c3cccs3)CC2)nc2ccccc21	u	u	u	12.6µM*	u
Cc1nc2ccccc2c(=O)n1NS(C)(=O)=O	-0.6%	-2.0%	5.5%	-7.0%	0.7%
Nc1c(C(=O)NC2CCCC2)c2nc3ccccc3nc2n1/N=C/c1cccnc1	u	u	u	-12.9%	5.2%
C=C[C@@]1(C)CC(=O)[C@@]2(O)[C@@]3(C)[C@@H](O)CCC(C)(C)[C@@H]3[C@H](O)[C@H](OC(C)=O)[C@@]2(C)O1	u	u	0.0794µM*	1.26µM*	-0.1%
CCOc1ccc(N2Cc3ncccc3C2=O)cc1	-5.1%	-13.3%	1.5%	-7.3%	5.3%
O=S(=O)(c1ccc(S(=O)(=O)N(Cc2ccco2)Cc2ccccc2Cl)cc1)N1CCCC1	x	-0.3%	15.1%	27.5%	1.6%
COc1ccc(NC(=O)CSc2nncs2)cc1OC	-1.1%	22.0%	5.8%	21.7%	-0.5%
CCCCc1cc(O)c(CCCC)c(O)c1	-19.8%	25.0%	-18.5%	u	u
COC(=O)c1[nH]c2ccccc2c1NC(=O)CN1CCN(c2cccc(OC)c2)C(C)C1 (stereo unspecified)	1.8%	28.0%	17.7%	31.6µM*	u
N#Cc1c[nH]n2c(NC3CCCCC3)c(-c3ccc(F)cc3)nc12	x	x	x	x	2.8%
COc1ccccc1CNc1ncncc1-c1ccccc1CN(C)C	9.0%	1.0%	16.4%	-2.3%	-0.1%[11.4 µM]
COC(=O)c1ccc(COc2ccc3c(C)c(C)c(=O)oc3c2)o1	u	u	3.98µM*	-17.9%	u
CCOC(=O)c1nnn(-c2nonc2N)c1CN(C)Cc1ccccc1	9.7%	-17.5%	17.2%	42.1%	0.1%
Cc1nc2c(C(=O)NCc3ccco3)cnn2c(C)c1Cc1ccc(F)cc1Cl	u	u	25.1µM*	-14.6%	1.0%
Fc1cccc(Cl)c1-c1nnc2ccc(N3CCOCC3)nn12	7.7%	12.6µM*	8.2%	-27.0%	-1.3%
COC(=O)[C@H](C)[C@@H]1C[C@@]1(C)[C@@H](NC(=O)OCc1ccccc1)c1ccccc1	u	-13.7%	15.8µM*	-13.0%	x
CCCn1c(C)nc2c(N(CCN(CC)CC)CCN(CC)CC)nc(C)nc21	u	-6.0%	u	0.2%	x
CCOc1ccc(CN2CCc3nc(N4CCN(c5ncccn5)CC4)ncc3C2)cc1OC	x	x	x	x	1.5%
Clc1ccc(OCc2nnc3n2N=C(c2ccc4c(c2)OCCO4)CS3)c(Cl)c1	u	12.6µM*	u	16.6%	2.3%
Cn1nccc1C(=O)OCC(=O)Nc1nc(-c2ccccc2)cs1	x	-5.5%	6.4%	20µM*	u
COCCN(CCOC)c1nc(C)nc2c1nc(-c1ccccc1)n2CCN(C)C	u	u	u	-16.2%	x
CN(Cc1ccccc1)C(=O)CCC(=O)N(C)Cc1ccccc1	-3.1%[11.4 µM]	u	3.5%[11.4 µM]	-10.8%	0.6%
CC1(C)CC(CCNC(=O)c2ccc(-n3cnnn3)cc2)CC(C)(C)N1	20.1%	u	3.7%	3.1%	-1.8%
O=C(CN1CCN(Cc2ccccc2F)C1=O)NCc1ccccc1	x	x	x	x	0.5%
